Laboratory results reported in PubChem BioAssay (Tox21).
Records with an inconclusive call do not appear. Activity calls are given as the source filed them. Unless noted, calls follow the shape of the dose curve; as a rule, active = well fitted curve in the direction sought with a large enough effect in the repeat runs; inconclusive = weak or mixed curves; inactive = no such curve, though single readings can be large; an effect the other way counts as inactive or inconclusive.

Legend:
[1] = qHTS assay to identify small molecule antagonists of the glucocorticoid receptor (GR) signaling pathway - cell viability counter screen (AID 720693); also: nearly all actives have a fitted effect of over 55% in size
[2] = qHTS assay for identifying genotoxic compounds that show differential cytotoxicity against isogenic chicken DT40 cell lines with known DNA damage response pathways - wild type cell line (AID 743012); also: nearly all actives have a fitted effect of over 60% in size; also: potency is read from the fitted curve at half-maximal effect
Summary of the method: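 Viability of DNA repair-proficient chicken DT40 cells was assessed by CellTiter-Glo luminescence following 40 h compound exposure at 37 C/5% CO2.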

[3] = qHTS assay for identifying genotoxic compounds that show differential cytotoxicity against isogenic chicken DT40 cell lines with known DNA damage response pathways - Rev3 mutant cell line (AID 743014); also: nearly all actives have a fitted effect of over 55% in size; also: potency is read from the fitted curve at half-maximal effect
[4] = qHTS assay for identifying genotoxic compounds that show differential cytotoxicity against isogenic chicken DT40 cell lines with known DNA damage response pathways - Rad54/Ku70 mutant cell line (AID 743015); also: nearly all actives have a fitted effect of over 60% in size; also: potency is read from the fitted curve at half-maximal effect
[5] = qHTS assay to identify small molecule antagonists of the androgen receptor (AR) signaling pathway - cell viability counter screen (AID 743033; also: nearly all actives have a fitted effect of over 45% in size)
[6] = qHTS assay to identify small molecule antagonists of the androgen receptor (AR) signaling pathway using the MDA cell line - cell viability counter screen (AID 743041; also: nearly all actives have a fitted effect of over 45% in size)
Summary of the method: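 qHTS viability read-out; MDA-kb2 AR-luc; R1881-stimulated; 16 h exposure at 37C, 0% CO2; CellTiter-Fluor, 30 min; fluorescence intensity.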

[7] = qHTS assay to identify small molecule antagonists of the thyroid receptor (TR) signaling pathway - cell viability counter screen (AID 743064); also: nearly all actives have a fitted effect of over 50% in size; also: potency is read from the fitted curve at half-maximal effect
Summary of the method: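 Rat GH3 pituitary tumor cells stably expressing two TR response elements driving luciferase were plated, rested 4 h, then dosed with library compounds and T3 (1 nM final). After 23.5 h at 37 °C, CellTiter-Fluor was added for 30 min and fluorescence recorded.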

[8] = qHTS assay to identify small molecule antagonists of the thyroid receptor (TR) signaling pathway (AID 743065); also: series mostly up to about 70 µM; nearly all actives have a fitted effect of over 55% in size
Summary of the method: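 GH3.TRE-Luc rat pituitary cells carrying two TR response elements driving luciferase were plated for 4 h, given compound plus 1 nM T3 (final), and incubated 23.5 h at 37 C. ONE-Glo luminescence measured reporter inhibition; CellTiter-Fluor fluorescence tracked cytotoxicity.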

[9] = system: thyroid hormone receptor (rat, GH3 cells); test: qHTS assay to identify small molecule agonists of the thyroid receptor (TR) signaling pathway (AID 743066; calls by dose curve)
[10] = target: Estrogen receptor (Homo sapiens) (UniProt P03372); test: qHTS assay to identify small molecule antagonists of the estrogen receptor alpha (ER-alpha) signaling pathway (AID 743069; active = well fitted curve in the direction sought with a large enough effect in the signal ratio in the repeat runs, not every such curve was filed as active; the % refers to the signal ratio)
Summary of the method: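 Screening used a UAS-driven beta-lactamase reporter integrated into HEK293 cells expressing ER-alpha, stimulated with 17beta-estradiol alongside test compounds over 18 hr at 37C; signal came from LiveBLAzer B/G FRET fluorescence.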

[11] = target: Estrogen receptor (Homo sapiens) (UniProt P03372); test: qHTS assay to identify small molecule agonists of the estrogen receptor alpha (ER-alpha) signaling pathway (AID 743075; calls by dose curve)
[12] = target: Estrogen receptor (Homo sapiens) (UniProt P03372); test: qHTS assay to identify small molecule agonists of the estrogen receptor alpha (ER-alpha) signaling pathway using the BG1 cell line (AID 743079); also: nearly all actives have a fitted effect of over 20% in size; also: potency is read from the fitted curve at half-maximal effect
[13] = qHTS assay to identify small molecule antagonists of the estrogen receptor alpha (ER-alpha) signaling pathway using the BG1 cell line (AID 743080; calls by dose curve;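 also: BG1 cells stimulated with 17beta-estradiol alongside compound; series mostly up to about 70 µM; nearly all actives have a fitted effect of over 25% in size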)
Summary of the method: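 Readout is ONE-Glo luminescence, taken 30 min at room temperature after reagent addition, preceded by a CellTiter-Fluor viability read; BG1-Luc-4E2 cells had received compound and 17beta-estradiol for 21.5 h at 37 C.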

[14] = qHTS assay to identify small molecule antagonists of the estrogen receptor alpha (ER-alpha) signaling pathway using the BG1 cell line - cell viability counter screen (AID 743081);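 also: compound given together with 17beta-estradiol as the ER stimulus; series mostly up to about 70 µM; nearly all actives have a fitted effect of over 45% in size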
[15] = qHTS assay to identify small molecule antagonists of the estrogen receptor alpha (ER-alpha) signaling pathway - cell viability counter screen (AID 743074; calls by dose curve; also: nearly all actives have a fitted effect of over 45% in size)
Aromatase (Homo sapiens) = Aromatase (Homo sapiens) (UniProt P11511); test: qHTS assay to identify aromatase inhibitors (AID 743083); also: series mostly up to about 70 µM; nearly all actives have a fitted effect of over 55% in size
[16] = target: Androgen receptor (Homo sapiens) (UniProt P10275); test: qHTS assay to identify small molecule antagonists of the androgen receptor (AR) signaling pathway (AID 743035; active = well fitted inhibition curve with a large enough effect in the signal ratio in the repeat runs, not every such curve was filed as active; the % refers to the signal ratio)
Summary of the method: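 Reporter HEK293 cells were exposed to compounds and R1881 overnight (16 h, 37C); beta-lactamase activity was then quantified by FRET fluorescence.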

[17] = target: Androgen receptor (Homo sapiens) (UniProt P10275); test: qHTS assay to identify small molecule agonists of the androgen receptor (AR) signaling pathway using the MDA cell line (AID 743040; also: nearly all actives have a fitted effect of over 20% in size)
Summary of the method: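 Agonist activity is measured as luciferase luminescence in human MDA-kb2 cells whose MMTV reporter responds to both AR and GR. Compounds in DMSO incubate 16 h at 37C, 0% CO2, and ONE-Glo is read after 30 min.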

[18] = target: Androgen receptor (Homo sapiens) (UniProt P10275); test: qHTS assay to identify small molecule antagonists of the androgen receptor (AR) signaling pathway using the MDA cell line (AID 743042; also: nearly all actives have a fitted effect of over 55% in size)
Summary of the method: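 MDA-kb2 cells (human breast carcinoma, stably carrying an MMTV-luciferase reporter responsive to AR and GR) were plated at 3,000 cells/well and preincubated 5 hr at 37C, then given compound plus R1881 agonist for 16 h. ONE-Glo luminescence was read.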

Measured: Potency

Androgen receptor (Homo sapiens), sequence (P10275 whole entry, looked up): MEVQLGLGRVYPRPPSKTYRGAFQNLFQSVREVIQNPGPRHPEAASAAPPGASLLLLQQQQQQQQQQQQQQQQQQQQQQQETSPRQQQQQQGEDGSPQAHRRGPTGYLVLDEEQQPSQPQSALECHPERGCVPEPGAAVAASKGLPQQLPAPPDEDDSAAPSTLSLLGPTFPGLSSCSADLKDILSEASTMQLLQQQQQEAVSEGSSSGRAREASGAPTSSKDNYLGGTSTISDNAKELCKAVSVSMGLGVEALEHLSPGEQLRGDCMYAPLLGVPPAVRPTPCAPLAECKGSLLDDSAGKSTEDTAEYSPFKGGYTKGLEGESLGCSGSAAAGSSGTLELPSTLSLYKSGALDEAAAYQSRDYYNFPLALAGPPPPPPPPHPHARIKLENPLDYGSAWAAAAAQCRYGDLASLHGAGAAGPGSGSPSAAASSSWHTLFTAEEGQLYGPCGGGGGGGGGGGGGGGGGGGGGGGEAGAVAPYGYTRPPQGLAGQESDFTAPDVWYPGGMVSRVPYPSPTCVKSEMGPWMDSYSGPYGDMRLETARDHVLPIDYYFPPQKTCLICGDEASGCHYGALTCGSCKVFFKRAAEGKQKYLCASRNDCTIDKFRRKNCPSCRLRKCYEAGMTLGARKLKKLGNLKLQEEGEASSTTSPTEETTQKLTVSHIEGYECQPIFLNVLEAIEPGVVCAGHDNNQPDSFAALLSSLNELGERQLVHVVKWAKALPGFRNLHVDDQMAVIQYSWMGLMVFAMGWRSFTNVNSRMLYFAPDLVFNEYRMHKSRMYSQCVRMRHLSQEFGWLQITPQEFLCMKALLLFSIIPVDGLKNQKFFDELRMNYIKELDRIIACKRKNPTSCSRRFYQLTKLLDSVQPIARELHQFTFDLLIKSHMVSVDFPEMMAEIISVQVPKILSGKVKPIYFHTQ
Aromatase (Homo sapiens), sequence (P11511 whole entry, looked up): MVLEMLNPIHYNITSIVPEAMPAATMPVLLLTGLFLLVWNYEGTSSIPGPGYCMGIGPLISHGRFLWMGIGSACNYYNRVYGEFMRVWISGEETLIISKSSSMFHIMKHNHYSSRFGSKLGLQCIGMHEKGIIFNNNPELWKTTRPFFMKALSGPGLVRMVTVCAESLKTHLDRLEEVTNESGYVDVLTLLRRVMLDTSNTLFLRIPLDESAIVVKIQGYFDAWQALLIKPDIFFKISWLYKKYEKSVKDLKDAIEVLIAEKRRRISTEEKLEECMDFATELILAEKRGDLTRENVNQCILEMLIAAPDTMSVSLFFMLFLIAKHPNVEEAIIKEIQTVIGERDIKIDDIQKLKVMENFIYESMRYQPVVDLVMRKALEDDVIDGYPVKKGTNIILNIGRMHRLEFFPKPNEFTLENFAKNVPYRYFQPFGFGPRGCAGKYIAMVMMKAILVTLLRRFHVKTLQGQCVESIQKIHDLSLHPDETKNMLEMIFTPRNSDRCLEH
Estrogen receptor (Homo sapiens), sequence (P03372 whole entry, looked up): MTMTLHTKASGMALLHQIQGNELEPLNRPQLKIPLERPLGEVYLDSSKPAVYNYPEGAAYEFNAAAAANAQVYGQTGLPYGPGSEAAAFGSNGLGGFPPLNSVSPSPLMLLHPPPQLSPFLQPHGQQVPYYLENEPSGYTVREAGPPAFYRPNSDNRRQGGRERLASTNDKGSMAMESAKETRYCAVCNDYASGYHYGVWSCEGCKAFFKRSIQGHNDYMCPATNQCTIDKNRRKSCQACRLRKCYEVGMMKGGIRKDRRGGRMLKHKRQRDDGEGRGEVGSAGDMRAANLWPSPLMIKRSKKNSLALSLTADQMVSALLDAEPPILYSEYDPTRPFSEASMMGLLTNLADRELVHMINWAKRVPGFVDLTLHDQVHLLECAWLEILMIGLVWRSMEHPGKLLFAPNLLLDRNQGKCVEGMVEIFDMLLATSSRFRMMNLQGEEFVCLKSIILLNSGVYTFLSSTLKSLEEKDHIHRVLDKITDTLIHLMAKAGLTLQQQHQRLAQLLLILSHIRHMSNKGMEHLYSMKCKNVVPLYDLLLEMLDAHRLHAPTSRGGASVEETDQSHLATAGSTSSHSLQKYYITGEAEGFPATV

N=C(N)c1ccc(OCCCOc2ccc(C(=N)N)cc2)cc1
active: [2] 4.22 µM | [3] 8.41 µM | [4] 5.96 µM
not listed: [15] | Aromatase (Homo sapiens) | [16] | [17] | [18]
inactive: all other assays above

O=C[C@H](O)[C@@H](O)[C@H](O)[C@H](O)CO
not listed: [16] | [17] | [18]
inactive: all other assays above

Cc1cc(O)cc2c1O[C@](C)(CCC[C@H](C)CCC[C@H](C)CCCC(C)C)CC2
not listed: [16] | [17] | [18]
inactive: all other assays above

CCOC(=O)c1cccc(N)c1
not listed: [12] | [13] | [16] | [17] | [18]
inactive: all other assays above

NC(=O)COCCN1CCN(C(c2ccccc2)c2ccc(Cl)cc2)CC1 (stereo unspecified)
active: [2] 33.5 µM | [3] 8.41 µM | [4] 26.6 µM | [7] 23.7 µM
not listed: [8] | [9] | [13]
inactive: all other assays above

O=[N+]([O-])c1ccc(F)cc1F
not listed: [16] | [17] | [18]
inactive: all other assays above

CCCCC(CC)COC(=O)c1ccccc1O (stereo unspecified)
active: [12] 16.8 µM
not listed: [7] | [16] | [17] | [18]
inactive: all other assays above

O=C(O)CN(CCOCCOCCN(CC(=O)O)CC(=O)O)CC(=O)O
not listed: [10] | [11] | [12] | [13] | [16] | [17] | [18]
inactive: all other assays above

CC(C)=CCCC(C)CC(=O)O (stereo unspecified)
not listed: [10] | [11] | [12] | [13] | [16] | [17] | [18]
inactive: all other assays above
